Data on ten molecules can be found in the supplement of paper PMC4022240.

Holding throughout (assay): peptide microarray binding signal (635 nm), min-max normalized on array (fraction of array maximum); higher = stronger binding
Settings in all cases: peptide region: H2B 17-29

Assay [1] has as its target T1, HaloTag-ATRX ADD domain (163-292).
T1 chain: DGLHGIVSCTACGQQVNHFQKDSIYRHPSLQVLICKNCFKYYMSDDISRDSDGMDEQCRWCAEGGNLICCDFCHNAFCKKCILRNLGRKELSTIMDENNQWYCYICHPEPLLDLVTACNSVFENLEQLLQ
The method, then:
(§1)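 Histone 13-mer peptides were synthesized as cellulose conjugates with a C-terminal 20-atom PEG linker and printed in triplicate on nitrocellulose. The sequence given is the unmodified backbone; PTMs (Kme1/2/3, Kac, Sph/Tph, Rme/Rme2a/Rme2s, Rcit) are listed in the label and the 'peptide modifications' condition. Slides were probed at 4 °C for 1 h with biotin-labelled (HQ)5-HaloTag reader fusions (ATRX-ADD, ING2-PHD) then streptavidin-Alexa647, or with rabbit histone antibodies then anti-rabbit Alexa647. The mean 635 nm signal of the triplicate spots was scaled 0-1 between the lowest and highest values on each array.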

For assay [2], the target named is HaloTag-ING2 PHD (mouse Ing2 200-280). The protocol:
as §1

In assay [3] the target is anti-H3K4me3 antibody ab8580. The method, then:
as §1

Assay [4] concerns the target anti-H3K9me3 antibody ab8898. The method, then:
as §1

[5] abbreviates: peptide modifications: H2BK23ac H2BK24ac H2BK27ac H2BK28ac, binder concentration: 1:2,000 dilution.
[6] abbreviates: peptide modifications: H2BK23ac H2BK24ac H2BK27ac H2BK28ac, binder concentration: 1:10,000 dilution.
Setting [7] is: peptide modifications: H2BK23ac H2BK24ac H2BK27ac, binder concentration: 1:2,000 dilution.
Setting [8] is: peptide modifications: H2BK23ac H2BK24ac H2BK27ac, binder concentration: 1:10,000 dilution.
Setting [9] is: peptide modifications: H2BK20ac H2BK28ac, binder concentration: 1:2,000 dilution.
[10] abbreviates: peptide modifications: H2BK20ac H2BK28ac, binder concentration: 1:10,000 dilution.
Setting [11] is: peptide modifications: H2BK23ac H2BK28ac, binder concentration: 1:2,000 dilution.
The mark [12] stands for this setting: peptide modifications: H2BK23ac H2BK28ac, binder concentration: 1:10,000 dilution.
The mark [13] stands for this setting: peptide modifications: H2BK20ac H2BK24ac H2BK27ac, binder concentration: 1:2,000 dilution.
The mark [14] stands for this setting: peptide modifications: H2BK20ac H2BK24ac H2BK27ac, binder concentration: 1:10,000 dilution.
Where [15] appears, read: peptide modifications: H2BK23ac H2BK27ac, binder concentration: 1:2,000 dilution.
The mark [16] stands for this setting: peptide modifications: H2BK23ac H2BK27ac, binder concentration: 1:10,000 dilution.
[17] abbreviates: peptide modifications: H2BK23ac H2BK24ac, binder concentration: 1:2,000 dilution.
Where [18] appears, read: peptide modifications: H2BK23ac H2BK24ac, binder concentration: 1:10,000 dilution.
Where [19] appears, read: peptide modifications: H2BK20ac, binder concentration: 1:2,000 dilution.
[20] abbreviates: peptide modifications: H2BK20ac, binder concentration: 1:10,000 dilution.
Setting [21] is: peptide modifications: H2BK24ac, binder concentration: 1:2,000 dilution.
[22] abbreviates: peptide modifications: H2BK24ac, binder concentration: 1:10,000 dilution.
The mark [23] stands for this setting: peptide modifications: H2BK20ac H2BK24ac H2BK28ac, binder concentration: 1:2,000 dilution.
[24] abbreviates: peptide modifications: H2BK20ac H2BK24ac H2BK28ac, binder concentration: 1:10,000 dilution.

± gives the standard deviation.

For AVTKAQKKDGKKR [H2B 17-29 A V T K A Q Kac Kac D G Kac Kac R], the “peptide microarray binding signal” value in assay [1] (peptide modifications: H2BK23ac H2BK24ac H2BK27ac H2BK28ac, binder concentration: 50 nM) amounted to 0.00486 ± 0.00032; in assay [1] (peptide modifications: H2BK23ac H2BK24ac H2BK27ac H2BK28ac, binder concentration: 500 nM), 0.0102 ± 0.00019; in assay [2] (peptide modifications: H2BK23ac H2BK24ac H2BK27ac H2BK28ac, binder concentration: 10 nM) it was 0.00722 ± 0.00059; in assay [2] (peptide modifications: H2BK23ac H2BK24ac H2BK27ac H2BK28ac, binder concentration: 100 nM), 0.0164 ± 0.00086; in assay [3] (setting [5]), 0.00215 ± 0.00011; in assay [3] (setting [6]), 0.00205 ± 0.00011. Besides, the “peptide microarray binding signal” value in assay [4] (setting [5]) stood at 0.00101 ± 6.9e-05; in assay [4] (setting [6]), 0.00138 ± 1.4e-05.
Turning to AVTKAQKKDGKKR [H2B 17-29 A V T K A Q Kac Kac D G Kac K R], the “peptide microarray binding signal” value in assay [1] (peptide modifications: H2BK23ac H2BK24ac H2BK27ac, binder concentration: 50 nM) stood at 0.00329 ± 7.2e-05; in assay [1] (peptide modifications: H2BK23ac H2BK24ac H2BK27ac, binder concentration: 500 nM), 0.00362 ± 0.00012; in assay [2] (peptide modifications: H2BK23ac H2BK24ac H2BK27ac, binder concentration: 10 nM), 0.00406 ± 5.6e-05; in assay [2] (peptide modifications: H2BK23ac H2BK24ac H2BK27ac, binder concentration: 100 nM), 0.004039 ± 3.4e-05; in assay [3] (setting [7]), 0.00068 ± 1.9e-05; in assay [3] (setting [8]), 0.0012 ± 5.2e-05. The “peptide microarray binding signal” value in assay [4] (setting [7]) came to 0.000453 ± 1.3e-05; in assay [4] (setting [8]), 0.000519 ± 5.6e-06.
As to AVTKAQKKDGKKR [H2B 17-29 A V T Kac A Q K K D G K Kac R], the “peptide microarray binding signal” value in assay [1] (peptide modifications: H2BK20ac H2BK28ac, binder concentration: 50 nM) is 0.00245 ± 3.9e-05; in assay [1] (peptide modifications: H2BK20ac H2BK28ac, binder concentration: 500 nM), 0.00848 ± 0.00061; in assay [2] (peptide modifications: H2BK20ac H2BK28ac, binder concentration: 10 nM), 0.00328 ± 6.2e-05; in assay [2] (peptide modifications: H2BK20ac H2BK28ac, binder concentration: 100 nM), 0.00446 ± 0.00022; in assay [3] (setting [9]) it was 0.00126 ± 0.00023; in assay [3] (setting [10]), 0.000799 ± 8.3e-06. Besides, the “peptide microarray binding signal” value in assay [4] (setting [9]) turned out to be 0.000393 ± 7.7e-06; in assay [4] (setting [10]), 0.000461.
Turning to AVTKAQKKDGKKR [H2B 17-29 A V T K A Q Kac K D G K Kac R], the “peptide microarray binding signal” value in assay [1] (peptide modifications: H2BK23ac H2BK28ac, binder concentration: 50 nM) came out at 0.00348 ± 0.00011; in assay [1] (peptide modifications: H2BK23ac H2BK28ac, binder concentration: 500 nM), 0.00929 ± 0.00055; in assay [2] (peptide modifications: H2BK23ac H2BK28ac, binder concentration: 10 nM) it was 0.00442 ± 0.00046; in assay [2] (peptide modifications: H2BK23ac H2BK28ac, binder concentration: 100 nM) it was 0.00312 ± 0.00011; in assay [3] (setting [11]), 0.002 ± 0.00012; in assay [3] (setting [12]), 0.000799 ± 8.3e-06. Moreover, the entries for the “peptide microarray binding signal” value in assay [4] (setting [11]) and in assay [4] (setting [12]) were 0.000529 ± 1.3e-05 and 0.000634, respectively.
On to AVTKAQKKDGKKR [H2B 17-29 A V T Kac A Q K Kac D G Kac K R], for which the “peptide microarray binding signal” value in assay [1] (peptide modifications: H2BK20ac H2BK24ac H2BK27ac, binder concentration: 50 nM) was 0.00335 ± 0.0001; in assay [1] (peptide modifications: H2BK20ac H2BK24ac H2BK27ac, binder concentration: 500 nM), 0.00514 ± 0.00021; in assay [2] (peptide modifications: H2BK20ac H2BK24ac H2BK27ac, binder concentration: 10 nM), 0.0031 ± 0.00013; in assay [2] (peptide modifications: H2BK20ac H2BK24ac H2BK27ac, binder concentration: 100 nM), 0.00255 ± 0.00012; in assay [3] (setting [13]) it was 0.00289 ± 0.00021; in assay [3] (setting [14]), 0.00143 ± 2.4e-05. Also, the “peptide microarray binding signal” value in assay [4] (setting [13]) turned out to be 0.000649 ± 5.6e-05; in assay [4] (setting [14]), 0.0011 ± 1.1e-05.
Regarding AVTKAQKKDGKKR [H2B 17-29 A V T K A Q Kac K D G Kac K R], the “peptide microarray binding signal” value in assay [1] (peptide modifications: H2BK23ac H2BK27ac, binder concentration: 50 nM) worked out at 0.0053 ± 0.00061; in assay [1] (peptide modifications: H2BK23ac H2BK27ac, binder concentration: 500 nM) it was 0.00781 ± 0.00049; in assay [2] (peptide modifications: H2BK23ac H2BK27ac, binder concentration: 10 nM) it was 0.00722 ± 0.00015; in assay [2] (peptide modifications: H2BK23ac H2BK27ac, binder concentration: 100 nM), 0.00751 ± 0.001; in assay [3] (setting [15]), 0.0021 ± 0.00039; in assay [3] (setting [16]) it was 0.000856 ± 8.9e-06. Moreover, the “peptide microarray binding signal” value was determined as 0.000604 ± 2e-05 in assay [4] (setting [15]) and 0.000923 ± 9.6e-06 in assay [4] (setting [16]).
Consider AVTKAQKKDGKKR [H2B 17-29 A V T K A Q Kac Kac D G K K R], for which the “peptide microarray binding signal” value in assay [1] (peptide modifications: H2BK23ac H2BK24ac, binder concentration: 50 nM) is 0.00605 ± 0.00096; in assay [1] (peptide modifications: H2BK23ac H2BK24ac, binder concentration: 500 nM) it was 0.00486 ± 0.0017; in assay [2] (peptide modifications: H2BK23ac H2BK24ac, binder concentration: 10 nM), 0.00543 ± 0.00017; in assay [2] (peptide modifications: H2BK23ac H2BK24ac, binder concentration: 100 nM) it was 0.00347 ± 0.00023; in assay [3] (setting [17]), 0.000566 ± 8.2e-05; in assay [3] (setting [18]), 0.00257 ± 0.00026. For the same molecule, the “peptide microarray binding signal” value worked out at 0.000951 ± 7.5e-05 in assay [4] (setting [17]) and 0.00115 ± 4.1e-05 in assay [4] (setting [18]).
For the molecule AVTKAQKKDGKKR [H2B 17-29 A V T Kac A Q K K D G K K R], the “peptide microarray binding signal” value came to 0.00492 ± 0.0007 in assay [1] (peptide modifications: H2BK20ac, binder concentration: 50 nM); 0.00962 ± 0.0042 in assay [1] (peptide modifications: H2BK20ac, binder concentration: 500 nM); 0.00448 ± 0.00039 in assay [2] (peptide modifications: H2BK20ac, binder concentration: 10 nM); 0.00829 ± 0.0016 in assay [2] (peptide modifications: H2BK20ac, binder concentration: 100 nM); 0.000378 ± 2.7e-05 in assay [3] (setting [19]); 0.0012 ± 4.3e-05 in assay [3] (setting [20]). Further, the results for the “peptide microarray binding signal” value in assay [4] (setting [19]) and in assay [4] (setting [20]) were 0.000483 ± 1.2e-05 and 0.000807 ± 2.5e-05, respectively.
Regarding AVTKAQKKDGKKR [H2B 17-29 A V T K A Q K Kac D G K K R], the “peptide microarray binding signal” value in assay [1] (peptide modifications: H2BK24ac, binder concentration: 50 nM) came out at 0.00295 ± 0.00019; in assay [1] (peptide modifications: H2BK24ac, binder concentration: 500 nM), 0.00762 ± 0.00062; in assay [2] (peptide modifications: H2BK24ac, binder concentration: 10 nM), 0.00609 ± 0.00052; in assay [2] (peptide modifications: H2BK24ac, binder concentration: 100 nM) it was 0.0283 ± 0.032; in assay [3] (setting [21]), 0.0013 ± 8.9e-05; in assay [3] (setting [22]), 0.000742. For the same molecule, the “peptide microarray binding signal” value turned out to be 0.000347 ± 3.5e-06 in assay [4] (setting [21]) and 0.000577 ± 6.2e-06 in assay [4] (setting [22]).
Consider AVTKAQKKDGKKR [H2B 17-29 A V T Kac A Q K Kac D G K Kac R], for which the “peptide microarray binding signal” value worked out at 0.00815 ± 0.00023 in assay [1] (peptide modifications: H2BK20ac H2BK24ac H2BK28ac, binder concentration: 50 nM); 0.00795 ± 0.00026 in assay [1] (peptide modifications: H2BK20ac H2BK24ac H2BK28ac, binder concentration: 500 nM); 0.00853 ± 0.00032 in assay [2] (peptide modifications: H2BK20ac H2BK24ac H2BK28ac, binder concentration: 10 nM); 0.0068 ± 0.00034 in assay [2] (peptide modifications: H2BK20ac H2BK24ac H2BK28ac, binder concentration: 100 nM); 0.00196 ± 0.00041 in assay [3] (setting [23]); 0.002054 ± 1.9e-05 in assay [3] (setting [24]). Besides, the “peptide microarray binding signal” value in assay [4] (setting [23]) amounted to 0.0013 ± 0.00012; in assay [4] (setting [24]) it was 0.001614 ± 1.6e-05.
